From publication PMC8222333, “AsCas12a ultra nuclease facilitates the rapid generation of therapeutic cell medicines”

How the values were obtained:
dAsCas12a WT = dAsCas12a WT (Acidaminococcus sp., UniProt U2UMQ6 1-1307, D908A;E993A;D1235A); assay: Spec-seq (native PAGE EMSA with sequencing of bound and unbound); 25 mM Tris-HCl pH 7.4, 150 mM KCl, 5 mM MgCl2, 10% glycerol, 1 mM DTT, 40 ng/uL salmon sperm DNA; 400 nM Cas12a, 480 nM crRNA, 50 nM library, 37 C 1 h; native P; high values mean tight binding
dAsCas12a Ultra = dAsCas12a Ultra (Acidaminococcus sp., UniProt U2UMQ6 1-1307, M537R;F870L;D908A;E993A;D1235A); assay: Spec-seq (native PAGE EMSA with sequencing of bound and unbound); 25 mM Tris-HCl pH 7.4, 150 mM KCl, 5 mM MgCl2, 10% glycerol, 1 mM DTT, 40 ng/uL salmon sperm DNA; 400 nM Cas12a, 480 nM crRNA, 50 nM library, 37 C 1 h; native PAGE at room temperature; high values mean tight binding; settings: protein: recombinant
dAsCas12a E174R = dAsCas12a E174R (Acidaminococcus sp., UniProt U2UMQ6 1-1307, E174R;D908A;E993A;D1235A); assay: as above; settings: protein: recombinant;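 also: relative affinity from the bound to unbound sequence frequency ratio in Spec-seq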
dAsCas12a S542R = dAsCas12a S542R (Acidaminococcus sp., UniProt U2UMQ6 1-1307, S542R;D908A;E993A;D1235A); assay: as above; settings: protein: recombinant;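 also: relative affinity from the bound to unbound sequence frequency ratio in Spec-seq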
dAsCas12a K548R = dAsCas12a K548R (Acidaminococcus sp., UniProt U2UMQ6 1-1307, K548R;D908A;E993A;D1235A); assay: as above; settings: protein: recombinant
d-enCas12a = d-enCas12a (Acidaminococcus sp., UniProt U2UMQ6 1-1307, E174R;S542R;K548R;D908A;E993A;D1235A); assay: as above; settings: protein: recombinant
d-enCas12a-Ultra = d-enCas12a-Ultra (Acidaminococcus sp., UniProt U2UMQ6 1-1307, E174R;S542R;K548R;M537R;F870L;D908A;E993A;D1235A); assay: as above; settings: protein: recombinant;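 also: relative affinity from the bound to unbound sequence frequency ratio in Spec-seq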

Binder	binding signal (dAsCas12a WT) [lnKA]	binding signal (dAsCas12a Ultra) [lnKA]	binding signal (dAsCas12a E174R) [lnKA]	binding signal (dAsCas12a S542R) [lnKA]	binding signal (dAsCas12a K548R) [lnKA]	binding signal (d-enCas12a) [lnKA]	binding signal (d-enCas12a-Ultra) [lnKA]
TCTC (dsDNA) DNA 1: GCTATCTAGTGCTCAGTACGCACTGTCTCAGGAAACTTCTGGCAGGACCAGGTCATGAGATCGGAAGAGCACACGTCTGAACTCCAGTCA DNA 2: TGACTGGAGTTCAGACGTGTGCTCTTCCGATCTCATGACCTGGTCCTGCCAGAAGTTTCCTGAGACAGTGCGTACTGAGCACTAGATAGC RNA: AAUUUCUACUCUUGUAGAUAGGAAACUUCUGGCAGGACC	-5.94	-3.61	-3.18	-4.47	-8.65	-3.15	-0.761
TTTC (dsDNA) DNA 1: GCTATCTAGTGCTCAGTACGCACTGTTTCAGGAAACTTCTGGCAGGACCAGGTCATGAGATCGGAAGAGCACACGTCTGAACTCCAGTCA DNA 2: TGACTGGAGTTCAGACGTGTGCTCTTCCGATCTCATGACCTGGTCCTGCCAGAAGTTTCCTGAAACAGTGCGTACTGAGCACTAGATAGC RNA: AAUUUCUACUCUUGUAGAUAGGAAACUUCUGGCAGGACC	0.0688	-0.0656	-0.339	-0.143	0.462	0.00167	0.033
TGTC (dsDNA) DNA 1: GCTATCTAGTGCTCAGTACGCACTGTGTCAGGAAACTTCTGGCAGGACCAGGTCATGAGATCGGAAGAGCACACGTCTGAACTCCAGTCA DNA 2: TGACTGGAGTTCAGACGTGTGCTCTTCCGATCTCATGACCTGGTCCTGCCAGAAGTTTCCTGACACAGTGCGTACTGAGCACTAGATAGC RNA: AAUUUCUACUCUUGUAGAUAGGAAACUUCUGGCAGGACC	-8.93	-7.57	-7.56	-7.52	-6.58	-0.999	-0.323
TTTG (dsDNA) DNA 1: GCTATCTAGTGCTCAGTACGCACTGTTTGAGGAAACTTCTGGCAGGACCAGGTCATGAGATCGGAAGAGCACACGTCTGAACTCCAGTCA DNA 2: TGACTGGAGTTCAGACGTGTGCTCTTCCGATCTCATGACCTGGTCCTGCCAGAAGTTTCCTCAAACAGTGCGTACTGAGCACTAGATAGC RNA: AAUUUCUACUCUUGUAGAUAGGAAACUUCUGGCAGGACC	-1.4	-0.474	-0.628	-0.333	-0.458	-0.151	-0.067
TTGC (dsDNA) DNA 1: GCTATCTAGTGCTCAGTACGCACTGTTGCAGGAAACTTCTGGCAGGACCAGGTCATGAGATCGGAAGAGCACACGTCTGAACTCCAGTCA DNA 2: TGACTGGAGTTCAGACGTGTGCTCTTCCGATCTCATGACCTGGTCCTGCCAGAAGTTTCCTGCAACAGTGCGTACTGAGCACTAGATAGC RNA: AAUUUCUACUCUUGUAGAUAGGAAACUUCUGGCAGGACC	-8.28	-6.02	-6.51	-6.74	-7.43	-2.75	-0.707
TTCA (dsDNA) DNA 1: GCTATCTAGTGCTCAGTACGCACTGTTCAAGGAAACTTCTGGCAGGACCAGGTCATGAGATCGGAAGAGCACACGTCTGAACTCCAGTCA DNA 2: TGACTGGAGTTCAGACGTGTGCTCTTCCGATCTCATGACCTGGTCCTGCCAGAAGTTTCCTTGAACAGTGCGTACTGAGCACTAGATAGC RNA: AAUUUCUACUCUUGUAGAUAGGAAACUUCUGGCAGGACC	-7.22	-4.73	-3.99	-1.85	-6.86	-0.506	-0.166
